Most compounds without a hit are left out; they make up all but 0.87% or so of the library.
USP1-UAF1 inh: Inhibitors of USP1/UAF1: Primary Screen. Ubiquitin carboxyl-terminal hydrolase 1 (Homo sapiens), O94782. recombinant USP1/UAF1, Ub-Rhodamine cleavage fluorescence. Potency, µM (doses to about 57.1 µM), for the others: at the highest dose activity change, negative = inhibition, most hits filed as inhibitors. 0.23% of 390,000 active. AID 743255, 2014; note: potency is the fitted concentration of half-maximal effect; % is set by controls: 0 for no effect and ±100 for the full control effect; nearly all actives have a fitted effect of over 60% in size
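USP1/UAF1 complex (1 nM) preincubated 15 min at room temperature with compound, then Ub-Rho substrate (150 nM final) added. Kinetic fluorescence at 480/540 nm over 6 reads at 60 s intervals; 50 mM HEPES pH 7.8, 0.5 mM EDTA, 0.1 mg/ml BSA, 1 mM TCEP, 0.01% Tween-20.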
EPAC1 antagonist: qHTS for Antagonist of cAMP-regulated guanine nucleotide exchange factor 3 (EPAC1): primary screen | EPAC1 GEF assay, Rap1b-BODIPY-GDP exchange fluorescence | 0.14% of 360,000 active | Rap guanine nucleotide exchange factor 3 (Homo sapiens), O95398 | Potency, µM (highest dose often 115 µM), without a hit: top-dose activity change, negative = inhibition, hits mostly inhibitors;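 note: potency is the fitted concentration of half-maximal effect; plate controls were vehicle for no effect and positive control for full effect; nearly all actives have a fitted effect of over 50% in size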
EPAC1 ag: qHTS for Agonist of cAMP-regulated guanine nucleotide exchange factor 3 (EPAC1): primary screen; EPAC1 agonist qHTS, biochemical assay; response scale: 100% = response to 6.5 mM cAMP; Potency, µM (titrated, usually from 154 µM), without a hit: at the top dose activation, usual class: activators; 0.073% of 360,000 active; Rap guanine nucleotide exchange factor 3 (Homo sapiens), O95398; note: potency is the fitted concentration of half-maximal effect; nearly all actives have a fitted effect of over 60% in size
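Read-out is the fluorescence drop as BODIPY-GDP leaves Rap1B (480 nm excitation, 540 nm emission), recorded every 5 minutes over 30 minutes. Reactions held 100 nM EPAC1, 250 nM Rap1B–BODIPY-GDP and 50 uM GDP, with 6.5 mM cAMP setting full activation.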
EPAC2 antag: qHTS for Antagonist of cAMP-regulated guanine nucleotide exchange factor 2 (EPAC2): primary screen; EPAC2 GEF exchange of Rap1B-BODIPY-GDP, fluorescence; 0.18% of 360,000 active; Potency, µM (titrated, usually from 114 µM), inactives show top-dose activity, negative = inhibition, most hits filed as inhibitors; note: potency is the fitted concentration of half-maximal effect; % is set by controls: 0 for no effect and ±100 for the full control effect; nearly all actives have a fitted effect of over 45% in size
Coupling enz: qHTS Assay for Inhibitors of Fructose-1,6-bisphosphate Aldolase from Giardia Lamblia: Coupling assay counterscreen. coupling enzyme system counterscreen, AmpLite Red fluorescence. activity change, negative = inhibition, % at 58.2 µM, hits read low. 0.67% of 290,000 active; in the data active = activity change below about -30%; note: % is set by controls: 0 for no effect and ±100 for the full control effect
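Activity here indicates interference with the coupling reaction, not aldolase inhibition. Compounds at 57.5 uM final met coupling enzymes for 10 min at RT; substrate and AmpLite Red detection followed, with a 525/598 nm fluorescence read after 20 min.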
EPAC2 agonist: qHTS for Agonist of cAMP-regulated guanine nucleotide exchange factor 4 (EPAC2): primary screen | EPAC2 activation, biochemical qHTS; response scale: 100% = 6.5 mM cAMP response | Potency, µM (doses to about 154 µM), for the others: at the top dose activation, most hits filed as activators | 0.079% of 360,000 active | Rap guanine nucleotide exchange factor 4 (Homo sapiens), Q8WZA2; note: potency is the fitted concentration of half-maximal effect; nearly all actives have a fitted effect of over 50% in size
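qHTS, titration series. 100 nM EPAC2 / 250 nM Rap1B-BODIPY-GDP / 50 uM GDP; RT; ex 480/em 540 nm, 5-min reads to 30 min. Norm. to 6.5 mM cAMP = activation.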
Starred values were filed as active, the others as inactive. Unless noted, calls come from the whole dose curve; as a rule, active = well fitted curve in the direction sought with a large enough effect; inconclusive = small, poorly fitted or top-dose-only effect, or another doubt; inactive = no such curve, though single readings can be large; an effect the other way counts as inactive or inconclusive.

For CCN1/C(=C\C=C\C2=[N+](CC)c3ccccc3C2(C)C)C(C)(C)c2ccccc21 the results were USP1-UAF1 inh 14.1µM*, EPAC1 antagonist 93.6%, EPAC1 ag 79.4µM*, EPAC2 antag 72.6%, Coupling enz 4.2 and EPAC2 agonist 50.1µM*.
For COc1ccc(/C=C2/C(=O)N(Cc3ccco3)C(=O)N(C(C)C)C2=O)cc1 the results were USP1-UAF1 inh inconclusive, EPAC1 antagonist 31.6µM*, EPAC1 ag -4.7%, EPAC2 antag 40.5%, Coupling enz 3.1 and EPAC2 agonist -9.5%.
For Cc1cc(C)cc(N2C(=O)/C(=C\c3ccc(N4CCN(C)CC4)o3)C(=O)NC2=S)c1 the results were USP1-UAF1 inh 31.6µM*, EPAC1 antagonist 23.9%, EPAC1 ag inconclusive, EPAC2 antag -6.5%, Coupling enz -0.2 and EPAC2 agonist 28.2%.
For Cc1ccc(C2CC3CCC(C2)N3Cc2ccccc2F)cc1 (stereo not given) the results were USP1-UAF1 inh -2.9%, EPAC1 antagonist -2.2%, EPAC1 ag 3.4%, EPAC2 antag 0.0%, Coupling enz -0.3 and EPAC2 agonist 5.1%.
Screening Cc1c(C)c2ccc(OCC(=O)N3C[C@H]4C[C@@H](C3)c3cccc(=O)n3C4)cc2oc1=O returned USP1-UAF1 inh -20.4%, EPAC1 antagonist 4.5%, EPAC1 ag -16.8%, EPAC2 antag 0.0%, Coupling enz -2.6 and EPAC2 agonist 4.0%.
O=C1NC(=O)N(Cc2ccco2)C(=O)/C1=C\c1cccn1CCOc1ccc(Cl)cc1 was read as USP1-UAF1 inh -12.1%, EPAC1 antagonist 50.1µM*, EPAC1 ag -11.6%, EPAC2 antag -8.0%, Coupling enz 2.2 and EPAC2 agonist 4.8%.
CCOc1cc(OP(=S)(OC)OC)nc(CC)n1 was read as Coupling enz 2.3.
Screening ClCCN(CCCl)c1ccc(C=NNc2ncccn2)cc1 returned USP1-UAF1 inh inconclusive, EPAC1 antagonist -5.7%, EPAC1 ag 6.6%, EPAC2 antag -21.4% and EPAC2 agonist 5.4%.
For C[C@]12CC[C@H](O)CC1=CCC1C2CC[C@]2(C)C(=O)CC[C@@H]12 (stereo not given in full) the results were Coupling enz 5.0.
S=C(Nc1ccccc1)Nc1ccccn1 was read as USP1-UAF1 inh -11.2%, EPAC1 antagonist 14.8%, EPAC1 ag 89.1µM*, EPAC2 antag -4.6% and EPAC2 agonist 2.4%.
`C[C@]12CCC3C(CC[C@H]4[C@@H](O)[C@H](O)CC[C@]34C)C1CCC2=O` (stereo not given in full) gave USP1-UAF1 inh -9.8%, EPAC1 antagonist -1.1%, EPAC1 ag -2.8%, EPAC2 antag 1.3% and EPAC2 agonist 6.7%.
For Cc1cc(C(C#N)c2ccc(Cl)cc2)c(Cl)cc1NC(=O)c1cc(I)cc(I)c1O (stereo not given) the results were USP1-UAF1 inh inconclusive, EPAC1 antagonist inconclusive, EPAC1 ag -15.8%, EPAC2 antag 50.1µM* and EPAC2 agonist -10.8%.
Screening CCCCCN1C(=O)c2ccccc2[C@@]2(C(=O)OCC)Cc3cc(OC)ccc3[C@@H]12 returned EPAC1 antagonist -9.2%, EPAC1 ag -6.0%, EPAC2 antag inconclusive and EPAC2 agonist 14.3%.
Screening O=[N+]([O-])c1cccc(NP(=O)(Oc2ccccc2)Oc2ccccc2)c1 returned USP1-UAF1 inh -13.0%, EPAC1 antagonist 0.2%, EPAC1 ag 11.7%, EPAC2 antag 25.1µM*, Coupling enz -1.5 and EPAC2 agonist 11.5%.

Screening results from PubChem.
